# Test results published in ChEMBL document CHEMBL3988442, “University of Dundee, Small-Polar-MMV Screening Library” (2021).
# Hit rate of the full screen: of about 69,000 compounds, about 950 (1.4%) showed an effect of 50% or more. The entries come from a sample that favours strong results as a whole.
# Test system: Mycobacterium tuberculosis
# Experiment: Cornell M. t heat shock assay; note: in the data most compounds retested in dose-response had high values
# Type: functional, organism-based
# Design: dose or concentration left out as unconfirmed
row,Structure (SMILES),Percent Effect [%]
1,CN1CC(=O)N(c2cccc(F)c2)CC12CCN(S(C)(=O)=O)C2.O=C(O)C(F)(F)F (stereo unspecified),-1.241
2,Cc1[nH]/c(=N\C(=O)c2csc(NCC(C)C)n2)sc1C,103.2
3,O=C1CCC(=O)N1CCn1nnc(-c2cccc(Cl)c2)n1,-24.84
4,Cc1nc(Cn2c3c(ccc2=O)CC(NC(C)C)CC3)cs1.O=C(O)C(F)(F)F.O=C(O)C(F)(F)F (stereo unspecified),34.33
5,CCOc1ccccc1-c1cc(N)[nH]n1.Cl,-11.82
6,Fc1ccc(CN2CCC3(CC2)CCN(c2ncccn2)CC3)cc1.O=C(O)C(F)(F)F.O=C(O)C(F)(F)F,-1.526
7,Cn1nccc1NC(=O)CN1CCc2sccc2C1,-34.76
8,Cn1nc(C2CCCN(C(=O)CO)C2)cc1O (stereo unspecified),54.18
9,COc1ccc(OC)c(C2CCN(c3ccc4cc[nH]c4n3)C2)c1 (stereo unspecified),103.8
10,NC(=O)C1CCN(C(=O)Cc2cnc(-c3c(Cl)cccc3Cl)s2)CC1,65.47
11,COc1cc(N2CC[C@H]3O[C@@H](C(=O)NC4CCCC4)CC[C@H]32)ncn1.O=C(O)C(F)(F)F,-0.9791
12,CCN1CCC(CC(=O)NCC(O)c2ccc3ccccc3c2)CC1 (stereo unspecified),13.11
13,O=C(O)C(F)(F)F.O=C1CC(c2ccccc2)C2(CCN(Cc3nccs3)CC2)N1 (stereo unspecified),-1.259
14,COc1ccc(CN2C[C@@H]3OCCN(CCN(C)C)[C@@H]3C2)cc1.O=C(O)C(F)(F)F.O=C(O)C(F)(F)F.O=C(O)C(F)(F)F,-21.44
15,CC(=O)N1CCCC1c1nnn2cc(Nc3ccccc3)ccc12.O=C(O)C(F)(F)F (stereo unspecified),86.99
16,CCc1ccc(C(C)NCc2nccn2Cc2ccccc2)o1 (stereo unspecified),91.1
17,COc1cccc(C(=O)N2CCOC3(CCCN(C(C)=O)C3)C2)c1 (stereo unspecified),5.566
18,CC(C)(C)[S+]([O-])CCNC(=O)c1csc(NC2CC2)n1 (stereo unspecified),-16.11
19,COc1ccc(CN(C)C(=O)c2nnc(CN(C)C)o2)cc1,-15.5
20,CN(C)[C@@H]1CCN(C(=O)CC2CC2)[C@H]1Cc1cnn(C)c1.O=C(O)C(F)(F)F,1.412
21,Cl.Cn1cc(C(=O)NCc2cncc3c2CCN(S(C)(=O)=O)C3)cn1,36.5
22,CCn1ncc(CN2CCc3c(nc(-c4cccnc4)[nH]c3=O)C2)c1C,-178.1
23,O=C(O)C(F)(F)F.c1cnc(N2CCO[C@@H]3CN(Cc4ccoc4)C[C@@H]3C2)nc1,-2.175

row,Structure (SMILES),Percent Effect [%]
1,CN(C)CCN1CCO[C@H]2CN(C(=O)c3ccsc3)C[C@H]21.O=C(O)C(F)(F)F.O=C(O)C(F)(F)F,25.92
2,O=C(O)C(F)(F)F.O=C1N(CC2CC2)CCC12CCN(c1ncccn1)CC2,-22.74
3,Cc1ccc(CN2CCC3(CCCN(Cc4ccc(F)c(F)c4)C3)C2)o1 (stereo unspecified),10.97
4,Cl.O=C(c1ccccc1)N1CCC2(CC1)CNc1c(F)cccc12,9.544
5,c1ccc(-c2nc3c(c(NCCCn4cncn4)n2)CCNCC3)nc1,8.8
6,COc1ccccc1C(NCc1ccc(SC)cc1)c1nccn1C (stereo unspecified),111.2
7,Cn1ccnc1-c1ccc(NC[C@H]2CCc3ccccc3O2)nn1,50.1
8,O=C(c1ccoc1)N1CC[C@H]2C[C@@H](c3nnc(C4CC4)o3)O[C@@H]2C1,19.79
9,CN1CCCc2cc(-c3cncn3CCNC3CCS(=O)(=O)C3)ccc21.Cl (stereo unspecified),-0.7285
10,Cn1cc(C(=O)N2CC[C@@H]3[C@@H]2CCN3Cc2cccc(F)c2)cn1.O=C(O)C(F)(F)F,6.285
11,CS(=O)(=O)CCn1ccc(NC(=O)Cc2ccccc2Cl)n1,-16.05
12,O=C(O)C(F)(F)F.O=C(O)C(F)(F)F.O=C1[C@H]2CN(Cc3ccccc3)C[C@H]2CN1CCN1CCCC1,1.586
13,O=C(O)C(F)(F)F.O=C(O)C(F)(F)F.c1cc(CO[C@H]2CC[C@H]3[C@H]2OCCN3Cc2nccs2)ccn1,-1.961
14,CC(C)CN1C[C@@H]2CN(C(=O)c3cccn3C)C[C@@H]2C1=O,1.08
15,O=C(CN1CCN(c2ccc3nncn3n2)CC1)NC1CCCCC1,57.46
16,O=C(CCC1CCCC1)N1CCC(c2ncc3c(n2)CCNC3)CC1,14.08
17,CC(C)C(NC(=O)Nc1ccc(F)cc1)C(=O)N(C)C (stereo unspecified),54.32
18,O=S(=O)(Cc1nc(C2CC2)no1)c1ccccc1F,12.43
19,CCc1c(C)[nH]c(C2(N)CCCCC2)nc1=O.Cl,-31.03
20,Fc1ccc(CN2C[C@@H]3OCCN(CC4CCCO4)[C@@H]3C2)cc1.O=C(O)C(F)(F)F.O=C(O)C(F)(F)F (stereo partly specified),-48.55
21,O=C1N(Cc2ccc(F)c(F)c2)CCCC12CCN(C1CCSCC1)C2 (stereo unspecified),39.79
22,O=C(Nc1c(N2CCCC2)cccc1N1CCCC1)c1cnsn1,3.548
23,CN(C)Cc1cncc2c1CCN(Cc1ccoc1)C2.Cl.Cl.Cl,-10.16

row,Structure (SMILES),Percent Effect [%]
1,Cc1nccn1-c1cccc(C2CCCN2)n1.Cl (stereo unspecified),-11.58
2,O=C(O)C(F)(F)F.O=C1CC[C@H]2[C@H](CCN2C(=O)C2CCCO2)N1Cc1cccnc1 (stereo partly specified),1.298
3,O=C(O)C(F)(F)F.O=c1ccc2c([nH]1)CCC(NCc1ccc(F)cc1)C2 (stereo unspecified),-5.527
4,CCOc1cc(CN(C)CC(=O)O)ccc1OC(F)F.Cl,-22.89
5,CN(CC(=O)NC(Cc1ccsc1)c1cccnc1)Cc1ccccn1.Cl (stereo unspecified),-24.9
6,O=C(O)C(F)(F)F.O=C1CCCN1Cc1nnc2n1CCN(Cc1ccco1)CC2,8.62
7,CCNC(=O)NC(=O)CNC(C)(C)c1ccc2c(c1)OCCO2,11.57
8,COCC(C)NCc1nc(-c2ccc(C)cc2)c(-c2ccccn2)[nH]1 (stereo unspecified),76.34
9,COCc1cncc2c1CCN(C(=O)c1cccc(C#N)c1)C2.O=C(O)C(F)(F)F,18.35
10,CCOCC(O)CN1CCN(C(=O)Cc2ccc(C)cc2)CC1 (stereo unspecified),-41.68
11,O=C(c1cnc(-c2noc3cc(N4CCCC4)ccc23)s1)N1CCCC1,-6.808
12,Cc1ccc(-c2nc(CN3CCOC(Cn4cccn4)C3)cs2)o1 (stereo unspecified),19.35
13,COc1ccccc1C(=O)N1CC(=O)N(CC2CC2)CC(O)C1 (stereo unspecified),43.16
14,CCc1nc(C)cc(N2CCN(C(=O)[C@@H]3C[C@@H]4C=C[C@H]3C4)CC2)n1,-1.962
15,COc1cccc(CNCCNS(=O)(=O)Cc2ccccc2)c1,-28.9
16,Cc1ccccc1-n1cc(-c2ccnc(N3CCCC(CN)C3)n2)cn1 (stereo unspecified),6.089
17,Clc1cc(CN2CCCC(Cn3cncn3)C2)c2ncccc2c1 (stereo unspecified),-4.966
18,O=C(Nc1cccc(F)c1)C1CCCN1c1nccs1 (stereo unspecified),8.306
19,Cc1cnn(CC2CCCN2Cc2nc3ccccc3n2C)c1 (stereo unspecified),101.1
20,COCCNS(=O)(=O)c1cccc2c1CN(C(=O)c1cnccn1)CC2,3.399
21,c1cc(-c2ccc3c(c2)CCC32CCNCC2)ccn1,-56.04
22,COc1ccccc1[C@@H]1CN(Cc2ccncc2)C[C@H]1C(=O)O,45.83
23,COc1cc(C(=O)Nc2nc(C)no2)ccc1OC1CCCC1,-1.479

row,Structure (SMILES),Percent Effect [%]
1,CC(C)c1nc(N2CCC(N3CCCCCC3)CC2)c2cnn(C)c2n1,94.23
2,O=C(O)C(F)(F)F.O=C(O)C(F)(F)F.O=C(O)C(F)(F)F.O=C1NC2(CCN(Cc3cccnc3)CC2)CC1c1cccnc1 (stereo unspecified),-25.56
3,COc1cccc(CN2CC(O)CN(C(=O)C3CC3)CC2=O)c1OC (stereo unspecified),31.08
4,Cc1cccnc1NC(=O)C1(n2cnnn2)CCCCC1,10.66
5,COc1ccccc1C(=O)N1CC(=O)N(Cc2ccco2)CC(O)C1 (stereo unspecified),54.55
6,COc1cccc(OCCNCc2ccccc2)c1.O=C(O)C(=O)O,-6.728
7,Cc1cc(NCCc2cnccn2)nc(-c2ccccc2O)n1,15.98
8,Cn1c(N2CCOCC2)nc2cc(C(=O)N3CCCOCC3)ccc21,-23.59
9,CO[C@H]1CCN(Cc2cccs2)[C@@H]2CN(Cc3ccncc3)C[C@H]12.O=C(O)C(F)(F)F.O=C(O)C(F)(F)F.O=C(O)C(F)(F)F,0.7697
10,CCOC(=O)N1CCC2(CC1)N=C(CCC(C)C)NC2=O,12.74
11,O=C(O)C(F)(F)F.O=C(O)C(F)(F)F.O=C1COC2(CCN(Cc3ccncc3)CC2)CN1,-17.34
12,COc1ncccc1CN1C[C@@H]2COC[C@]2(CNS(C)(=O)=O)C1.O=C(O)C(F)(F)F.O=C(O)C(F)(F)F,-54.94
13,Cc1cnn(CC2CN(CCS(=O)(=O)C(F)(F)F)CCO2)c1 (stereo unspecified),85.56
14,Cc1nc(C2CCN(C)CC2)cc(N2CCOc3ccc(Cl)cc3C2)n1,-13.3
15,Cc1nc(N(C)C)nc2c1COCC21CCN(CC2CC2)C1.O=C(O)C(F)(F)F (stereo unspecified),4.702
16,Cc1ccc(CN2C[C@H]3C[C@H](C(=O)Nc4cccnc4)[C@@H](C2)O3)cc1,0.4433
17,COC(=O)N1CCN(Cc2ccccc2Cl)CC1,-12.81
18,CCn1ccc(C(=O)N2CCCC2c2nnc(-c3scnc3C)o2)n1 (stereo unspecified),-2.34
19,OCC1(CC2CCCCO2)CCN(c2cnc3ccccc3n2)CC1 (stereo unspecified),103.4
20,COc1ccc(-c2cnc3c(c2)CN(C2CC2)C(=O)CCN3)cc1,36.55
21,Cn1ccc(CN2CCCC23CCN(Cc2nccn2C)CC3)n1.O=C(O)C(F)(F)F.O=C(O)C(F)(F)F,9.444
22,O=C(Nc1nccs1)C1CCCN1Cc1ccccn1 (stereo unspecified),103.1
